PubChem BioAssay AID504467 (National Center for Advancing Translational Sciences (NCATS), 2011)
Out of some 330,000 compounds screened, about 7,700 (2.3%) were called active. Not shown: some 26% with an inconclusive outcome. The entries come from a sample that favours actives as a whole. Values without a mark were called inactive. Calls follow the shape of the dose curve; as a rule, active = well fitted inhibition curve with a large enough effect; inconclusive = small, poorly fitted or top-dose-only effect, or effect the other way; inactive = flat fitted curve, though single readings scatter.

Experiment: qHTS screen for small molecules that inhibit ELG1-dependent DNA repair in human embryonic kidney (HEK293T) cells expressing luciferase-tagged ELG1; also: nearly all actives have a fitted effect of over 55% in size
Settings: HEK293T ELG1-luciferase reporter, luminescence, 16 h, DNA damage induced by 5-fluorouridine; series mostly up to 46.1 µM; activity change, negative = inhibition: at the top concentration
Excerpt: NIH Molecular Libraries Probe Production Network [MLPCN] NIH Chemical Genomics Center [NCGC] MLPCN Grant: 1 R03 MH092164-01 Assay Provider: Kyungjae Myung, NHGRI, NIH Keywords: MLPCN, qHTS, NCGC, genotoxicity, cancer Assay Overview: Cancer cells divide rapidly compared to normal cells in the body. During cell division, cancer cells need to duplicate their genome by DNA replication. The failure of genome duplication leads to cancer cells' death. Therefore, inhibitors of DNA replication could specifically kill cancer cells. Based on this concept, many chemotherapeutic agents were developed and have been used to treat cancer patients. However, there are a limited number of agents available in the clinical setting, and some of those that do exist have low efficacy and severe side effects. Therefore, if we can find the compounds that effectively block DNA replication either by directly damaging DNA or by inhibiting other cellular mechanisms, the options for cancer treatment will be broadened. With this in mind, we developed a quantitative high-throughput ELG1-luciferase reporter gene assay. Small molecules that specifically block ELG1 function in response to DNA damage can be identified by monitoring the suppression of luciferase activity. Since ELG1 defines a pathway for repairing DNA damage, agents blocking ELG1 function can be used to sensitize cancer cells to chemotherapeutic agents whose mechanism of action involves the induction of DNA damage.
Assay Protocol Summary: For genotoxicity screening, 2,000 cells in 4 uL/well were dispensed into white, solid-bottom 1536-well plates using a solenoid-based dispenser. Following transfer of 1 uL 5-Fluorouridine and 23 nL compound or DMSO vehicle by a pin tool, the plates were incubated 16 hr at 37 °C and 5% CO2. 5 ul ONE-Glo (Promega) was then added to each plate and following a 30 min incubation at room temperature, luciferase activity was quantified on a ViewLux CCD-based plate reader.
% is scaled to controls: 0 for no effect and ±100 for the full control effect; potency is read from the fitted curve at half-maximal effect.

Structure (SMILES) | activity change, negative = inhibition | Potency
CCCCC(=O)Nc1nc(C)c(-c2csc(Nc3ccc(Cl)cc3)n2)s1 | – | 20.6 µM (active)
CCOc1ccc(C(=O)NCC(=O)N2CCN(c3ccc(C(F)(F)F)cn3)CC2)cc1 | 14.2% | –
Cc1ccc(NC(=O)Cn2cnc3c(OCc4ccccc4)ncnc32)cc1C | -1.75% | –
COc1ccc(CN(C)C(=O)Cc2c[nH]c3ccccc23)c(OC)c1OC | -12.6% | –
COc1ccc(OC)c(C(=O)CSc2nnc(-c3cccs3)o2)c1 | 25.4% | –
Cc1ccccc1NC(=O)Cc1nnc(SCC(=O)N2CCN(c3ccccc3)CC2)n1C | 3.86% | –
CCOc1ccc(S(=O)(=O)Nc2ccc(S(=O)(=O)Nc3cc(OC)ccc3OC)cc2)cc1 | -0.956% | –
CCCCn1c(N)c(N(CCOC)C(=O)c2oc3ccc(OC)cc3c2C)c(=O)[nH]c1=O | 12.6% | –
O=C(CN1C(=O)NC2(CCOc3ccccc32)C1=O)Nc1cccc([N+](=O)[O-])c1 (stereo not drawn) | -1.59% | –
O=S(=O)(c1ccc(Cl)cc1)c1nc(-c2ccco2)oc1N1CCCCC1 | -29% | –
CC(=O)N1CCOc2ccc(S(=O)(=O)N3CCN(c4cccc(C(F)(F)F)c4)CC3)cc21 | -16.8% | –
Cc1ccc(NS(=O)(=O)c2ccc(F)cc2)nc1 | -1.5% | –
CCn1cc(C(=O)NCC2CCCO2)c(=O)c2cc(S(=O)(=O)N3CCCCC3)ccc21 (stereo not drawn) | -15.3% | –
CCn1c(SCC(=O)Nc2ccccc2F)nc2c(c1=O)SC(C)C2 (stereo not drawn) | -13.6% | –
CC(=O)Nc1ccc(C(=O)Nc2cccc(S(=O)(=O)NC3=NCCC3)c2)cc1 | 1.78% | –
Cc1ccccc1-c1n[nH]c(=S)n1C | 5.07% | –
Cc1ccccc1NC(=O)NC1(C(=O)N2CCCC2)CCCCC1 | -5.66% | –
O=C(NC1CCN(Cc2ccccc2)CC1)c1c(F)cccc1F | 18.7% | –
CC(=O)NCCc1ccc(S(=O)(=O)Nc2ccc(C)c(S(=O)(=O)N3CCOCC3)c2)cc1 | 2.11% | –
COc1ccccc1NC(=O)CSc1nnc(CNC(=O)c2ccccc2F)o1 | 0.554% | –
O=C1CCCc2c1nc(-c1cccc(Cl)c1)n2O | 10.7% | –
CCS(=O)(=O)Nc1ccc(C2=NN(S(=O)(=O)c3ccc(F)cc3)C(c3ccco3)C2)cc1 (stereo not drawn) | – | 20.6 µM (active)
COc1cccc2c(N/N=C/c3ccco3)cc(C)nc12 | 17.8% | –
O=C(CN1C(=O)NC2(CCCCCCC2)C1=O)NCc1ccc(F)cc1 | -2.29% | –

Structure (SMILES) | activity change, negative = inhibition | Potency
CN=C(Nc1cccc(S(=O)(=O)N2CCOCC2)c1)c1ccccc1 | 11.8% | –
CCn1c(Cc2ccc(OC)cc2)nnc1SCC(=O)Nc1ccc(N2CCOCC2)cc1 | 6.69% | –
CCCn1c(C2CCCN2c2nc(-c3ccc(OC)cc3)cs2)nc2ccccc21 (stereo not drawn) | -17.3% | –
Cc1cccc(NC(=O)Nc2ccc(OCc3ccccc3)cc2)n1 | 14.9% | –
CCOc1ccccc1NC(=O)c1cc(S(=O)(=O)N2CCC3(CC2)OCCO3)ccc1F | -3.11% | –
O=C(N[C@H]1C/C=C\C(c2ccc(F)cc2)N(Cc2ccccc2)C(=O)C1)OCC1c2ccccc2-c2ccccc21 (stereo partly drawn) | -10.5% | –
COc1ccc(CN(C(=O)CSc2nnc(-c3ccc(OC)c(OC)c3)o2)c2ccc(F)cc2)cc1 | – | 16.4 µM (active)
Cn1c(CCN2CCCC2)nc2cc(NS(=O)(=O)c3ccccc3)ccc21 | 5.94% | –
O=C(CCC1CCCCC1)Nc1cc(C(F)(F)F)ccc1N1CCOCC1 | -4.46% | –
Cc1ccc(C)c(N2CCN(C(=O)CCc3nc4ccccc4[nH]3)CC2)c1 | -4.67% | –
COc1ccc(COC(=O)NC(C(=O)O)c2ccccc2)cc1 (stereo not drawn) | 0.779% | –
COc1ccc(C(C)=O)cc1COc1ccc(Cl)c(C)c1 | -6.19% | –
CC(C)(O)C#Cc1ccc(CN2CCC(CO)(CCc3ccccc3)CC2)cc1 | -8.27% | –
C=CCn1c(SCc2c(C(=O)OC)sc(N)c2C(=O)OC)nnc1-c1ccc(Cl)cc1 | – | 23.1 µM (active)
COc1ccc2oc(=O)cc(CN3CCOCC3)c2c1 | 0% | –
CC(=O)c1ccc(S(=O)(=O)N2CCN(C(=O)/C=C/c3ccc4ccccc4n3)CC2)cc1 | – | 20.6 µM (active)
CC(CC(=O)Nc1cc(C(F)(F)F)ccc1Cl)c1ccccc1 (stereo not drawn) | -11.4% | –
COc1ccc(-c2nnc(NC(=O)CS(=O)(=O)c3ccc(Cl)cc3)o2)c(OC)c1 | 1.46% | –
CCOc1ccc(C(=O)CCC(=O)Nc2ccncc2)cc1 | -1.92% | –
COc1cc(OC)c(N2CC(C(=O)Nc3cc(Cl)ccc3N3CCOCC3)CC2=O)cc1Cl (stereo not drawn) | 2.85% | –
Cc1ccccc1CSCCNC(=O)c1ccc(Cl)c(S(=O)(=O)N2CCOCC2)c1 | – | 18.4 µM (active)
CCOC(=O)c1c(-c2ccc(C)cc2)csc1/N=C(\C)C1=C(O)c2ccccc2C1=O | – | 7.3 µM (active)
O=Cc1c(Nc2ccccc2Cl)nc2ccccn2c1=O | 16% | –
CCN(CC)c1ccc(NC(=O)c2ccc(=O)[nH]c2)cc1S(=O)(=O)Nc1ccc(OC)cc1 | 6.95% | –
